ATXN2 expr inh – ATXN2 expression inhibition; HEK-293 ATXN2-luciferase reporter, luminescence, 24 h; Potency, µM (top dose mostly 57 µM), most hits filed as inhibitors; 360,000 tested, 0.72% active; AID 1745845; note: nearly all actives have a fitted effect of over 55% in size
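ATXN2-luciferase reporter cells (luciferase flanked by upstream and downstream ATXN2 gene portions) were treated 24 h at 37 °C with compounds at up to 57 uM. SteadyGlo luminescence gave expression; GF-AFC fluorescence gave viability.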
D3 antag – blocks the human D3 dopamine receptor; D3R cells, DiscoveRx beta-arrestin luminescence, antagonist mode; active compounds read low; max response, negative = inhibition, %; 360,000 tested, 2.5% active; in the data active = max response below about -50%; inconclusive = no clear call, values can overlap the other calls
Target sequence (P35462 whole entry, looked up): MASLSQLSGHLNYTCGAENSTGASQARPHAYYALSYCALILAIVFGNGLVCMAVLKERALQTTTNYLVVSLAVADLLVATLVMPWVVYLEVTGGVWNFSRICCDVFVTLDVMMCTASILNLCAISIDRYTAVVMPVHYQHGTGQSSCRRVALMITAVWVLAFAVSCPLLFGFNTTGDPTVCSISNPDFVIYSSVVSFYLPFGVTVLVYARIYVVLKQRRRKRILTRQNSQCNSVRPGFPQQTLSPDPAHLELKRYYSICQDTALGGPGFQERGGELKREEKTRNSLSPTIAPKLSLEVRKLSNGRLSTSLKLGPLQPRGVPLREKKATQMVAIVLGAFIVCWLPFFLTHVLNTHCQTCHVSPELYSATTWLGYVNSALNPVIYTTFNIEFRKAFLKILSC
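Cells expressing the human receptor were seeded at 1500 cells/well, incubated overnight at 37 degrees C in 5% CO2, then exposed to library compounds with dopamine controls for 90 minutes at 37 degrees C before luminescent detection.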
a7 integrin act – activates integrin-mediated alleviation for muscular dystrophy. alpha7betagal myoblasts, beta-gal FDG fluorescence, 48 h. Potency, µM (doses to about 38.3 µM), hits mostly activators. 350,000 tested, 0.064% active. AID 624291; note: nearly all actives have a fitted effect of over 60% in size
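Alpha7betagal+/- myoblasts (passage 13) were plated 16-24 hr, then exposed to compounds (1:260 dilution of DMSO stock) for 48 hours at 37C. After MPER lysis, β-galactosidase reporter activity was read as FDG fluorescence (ex 480/em 540) after 30 minutes.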
DRD3 agonist – agonists of human D3 dopamine receptor; D3R DiscoveRx beta-arrestin cells, luminescence, 90 min; max activation, %; 410,000 tested, 0.58% active; AID 652048; in the data active = max activation above about 30%
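Agonist-mode cell screen: cells plated at 1500/well and incubated overnight at 37 °C, then exposed to library compounds for 90 min at 37 °C. Detection reagent was added for 30–60 min at room temperature, and luminescence was read.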
IL1B secr inh – blocks inflammasome-driven IL-1 beta release; THP-1 LPS/ATP IL-1B secretion, AlphaLISA, 16 h; active compounds read low; activity change, % at 57.5 µM; 360,000 tested, 4.7% active; in the data active = activity change below about -50%; inconclusive = mostly about -30% to -49%
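THP-1 cells pretreated 1 hr with compounds (up to 57.5 uM final), then stimulated with LPS (250 ng/mL final) plus ATP (1.25 mM final); secreted IL-1B measured by AlphaLISA after 16 hr, decreased signal indicating inhibition.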
ATXN viability – viability counter-screen for ATXN expression inhibitors. S2 cells (HEK-293 line with an ATXN2-luciferase reporter) viability, CellTiter-Fluor protease fluorescence, 24 h. Potency, µM (top dose mostly 56.7 µM), hits mostly cytotoxic. 400,000 tested, 0.49% active. AID 651635; note: nearly all actives have a fitted effect of over 40% in size
A number is an active result; [ ] = another dose, or the depositor's remark. Most compounds without a hit are left out; they make up all but 7% or so of the library. Unless noted, calls come from the whole dose curve; as a rule, active = well fitted curve in the direction sought with a large enough effect; inconclusive = small, poorly fitted or top-dose-only effect, or another doubt; inactive = no such curve, though single readings can be large; an effect the other way counts as inactive or inconclusive.

Screening C[C@@]12C(=O)Nc3cc(F)c(F)cc3C(=O)N1[C@H]1c3ccccc3OC[C@@H]1[C@@H]2c1ccccc1 returned ATXN2 expr inh inactive, D3 antag inactive, a7 integrin act inactive, DRD3 agonist inactive, IL1B secr inh -63 and ATXN viability inactive.
For COc1ccc(NC(=O)c2coc(=O)c3ccccc23)cc1OC the results were ATXN2 expr inh inactive, DRD3 agonist inactive and ATXN viability inactive.
CC(Cl)C(=O)c1ccc2c(c1)CCN2C(=O)C1CC1 (stereo not given) was read as ATXN2 expr inh inactive[11.3 µM], D3 antag inactive, a7 integrin act inactive, DRD3 agonist inactive, IL1B secr inh -63 and ATXN viability inactive.
Screening O=C(CNC(=S)N(CCCN1CCOCC1)Cc1cccs1)NCc1ccccc1Cl returned D3 antag -58.5, a7 integrin act inactive, DRD3 agonist inactive, IL1B secr inh inactive and ATXN viability inactive.
`CC(=O)N(Cc1ccccc1)c1c(N)nc(N)[nH]c1=O` gave ATXN2 expr inh inactive, D3 antag inactive, a7 integrin act inactive, DRD3 agonist inactive, IL1B secr inh -103 and ATXN viability inactive.
For COc1cccc(NC(=O)C2(C)CCCN(C(C)C)C2)c1 (stereo not given) the results were ATXN2 expr inh inactive, D3 antag inactive, DRD3 agonist inactive, IL1B secr inh inactive and ATXN viability inactive.
Screening O=C(Nc1nc(-c2ccc(F)c(F)c2)cs1)Nc1ccc(F)cc1F returned ATXN2 expr inh 5.01µM, D3 antag inactive, a7 integrin act inactive, DRD3 agonist inactive, IL1B secr inh inactive and ATXN viability inconclusive.
Screening O=C1Nc2c(ccc(Cl)c2Cl)C(=O)C1(F)c1ccccc1 (stereo not given) returned ATXN2 expr inh inactive, D3 antag inactive, a7 integrin act inconclusive, DRD3 agonist inactive, IL1B secr inh -99 and ATXN viability inactive.
CC(C)(C)c1nnc(NC(=O)CCS(=O)(=O)c2ccccc2)s1 was read as ATXN2 expr inh inactive, D3 antag inactive, a7 integrin act inactive, DRD3 agonist inactive, IL1B secr inh -103 and ATXN viability inconclusive.
For Cc1nc(N2CCOCC2)c2c(C)c(C(=O)Nc3ccc(F)cc3F)sc2n1 the results were ATXN2 expr inh inactive, D3 antag inactive, a7 integrin act inactive, DRD3 agonist inactive, IL1B secr inh -68 and ATXN viability inactive.
`CCn1cnc2sc(C(=O)N(Cc3ccc(N(C)C)cc3)Cc3ccco3)c(C)c2c1=O` gave ATXN2 expr inh inactive, D3 antag inactive, a7 integrin act inactive, DRD3 agonist inactive, IL1B secr inh -76 and ATXN viability inactive.
`CCOC(=O)N1CCN(C(=O)CSCc2ccc(Cl)cc2)CC1` gave ATXN2 expr inh inactive, D3 antag inactive, a7 integrin act inactive, DRD3 agonist inactive, IL1B secr inh inactive and ATXN viability inactive.
COc1ccccc1NC(=O)c1ccccc1C(=O)Nc1ccccc1OC was read as ATXN2 expr inh inactive, D3 antag inactive, a7 integrin act inactive, DRD3 agonist inactive, IL1B secr inh -67 and ATXN viability inactive.
Screening Cc1cc(C(=O)NC2CC(C)(C)Cc3c2cnn3-c2ccccc2)n(C)n1 (stereo not given) returned ATXN2 expr inh inactive, D3 antag inactive, a7 integrin act inactive, DRD3 agonist inactive, IL1B secr inh inactive and ATXN viability inactive.
`COC(=O)c1ccc(Oc2nc(N3CCCCC3)nc(N3CCOCC3)n2)cc1` gave ATXN2 expr inh inactive, D3 antag inactive, a7 integrin act inactive, DRD3 agonist inactive, IL1B secr inh -55 and ATXN viability inconclusive.
`COc1cccc(N2CCN(c3ccc(S(=O)(=O)N4CCN(C)CC4)cc3[N+](=O)[O-])CC2)c1` gave ATXN2 expr inh inactive, D3 antag inactive, a7 integrin act inactive, DRD3 agonist inactive, IL1B secr inh inactive and ATXN viability inactive.
For COc1cccc(Oc2cn[nH]c2-c2ccc(OC)cc2O)c1 the results were ATXN2 expr inh inactive, D3 antag inactive, a7 integrin act inactive, DRD3 agonist inactive, IL1B secr inh inactive and ATXN viability inactive.
For CN(C)/C=N/c1nccc(-c2cccs2)n1 the results were ATXN2 expr inh inactive, D3 antag inactive, a7 integrin act 8.91µM, DRD3 agonist inactive, IL1B secr inh inactive and ATXN viability inactive.
Cc1cc(Nc2ccccc2C)nc(-n2nc(C)cc2C)n1 was read as DRD3 agonist inactive.
Screening Cc1ccc(C2=Nn3c(COc4ccc(Cl)cc4)nnc3SC2CC(=O)O)cc1 (stereo not given) returned ATXN2 expr inh inactive, D3 antag inactive, a7 integrin act inactive, DRD3 agonist 32, IL1B secr inh inactive and ATXN viability inactive.
Screening COc1nccnc1NS(=O)(=O)c1ccc(NC(=S)NC(=O)/C=C/c2ccccc2)cc1 returned ATXN2 expr inh inactive, D3 antag -63, a7 integrin act inactive, DRD3 agonist inactive, IL1B secr inh inactive and ATXN viability inactive.
Cc1cc(NC(=O)NCc2ccco2)ccc1NC(=O)NCc1ccco1 was read as ATXN2 expr inh inactive, D3 antag inactive, a7 integrin act inactive, DRD3 agonist inactive, IL1B secr inh inactive and ATXN viability inactive.
Screening COc1ccccc1/C=C/c1ccc2cccc(O)c2n1 returned ATXN2 expr inh inactive, D3 antag inactive, a7 integrin act inactive, DRD3 agonist inactive, IL1B secr inh inactive and ATXN viability inactive.
COc1cccc(Cn2c3ccc(NC(=O)CC(C)C(F)(F)F)cc3c(=O)n2C)c1 (stereo not given) was read as ATXN2 expr inh inactive, D3 antag inactive, DRD3 agonist inactive, IL1B secr inh inactive and ATXN viability inactive.
For Cc1cc(N)ccc1N1CCCC1 the results were ATXN2 expr inh inactive, D3 antag -55, a7 integrin act inactive, DRD3 agonist inactive, IL1B secr inh inactive and ATXN viability inactive.
`CCC(=O)N/N=C/c1ccc(-c2ccc([N+](=O)[O-])cc2)o1` gave ATXN2 expr inh inactive, D3 antag inactive, a7 integrin act inactive, DRD3 agonist inactive, IL1B secr inh -80.7 and ATXN viability inactive.
For COc1ccc(/C(N)=N/OC(=O)c2ccc3c(c2)OCO3)cc1OC the results were ATXN2 expr inh inactive, D3 antag inactive, a7 integrin act inactive, DRD3 agonist inactive, IL1B secr inh -62 and ATXN viability inactive.
For C/C(=N\NC(N)=S)C1=CCC2C3CC[C@H]4CC(O)CC[C@]4(C)C3CC[C@]12C (stereo not given in full) the results were D3 antag inactive, a7 integrin act inactive, DRD3 agonist inactive, IL1B secr inh -52 and ATXN viability 4.5µM.
Fc1ccccc1CNc1nc(NCC2CC2)nc2ccsc12 was read as ATXN2 expr inh inactive, D3 antag inactive, DRD3 agonist inactive, IL1B secr inh -76.0 and ATXN viability inconclusive.

From PubChem
